Laboratory results taken from PubChem BioAssay AID1347170 (National Center for Advancing Translational Sciences (NCATS), 2019).
Records with an inconclusive call do not appear. Unmarked numbers belong to inactive results. Calls of active or inactive are those of the source. Calls follow the shape of the dose curve; as a rule, active = well fitted cell-killing curve with a large enough effect; inconclusive = small, poorly fitted or top-dose-only effect, or another doubt; inactive = flat fitted curve, though single readings scatter.

test: Vero cells viability counterscreen for qRT-PCR qHTS assay of selected Zika virus inhibitors; details: CellTiter-Glo ATP luminescence, 24 h; series mostly up to 41.8 µM; activity change, negative = cytotoxicity: at the top concentration
Description: Assay Submitters (PI): Avindra Nath, Ph.D., National Institute of Neurological Disorders and Stroke (NINDS), Bethesda, MD Radhakrishnan Padmanabhan, Ph.D., Georgetown University (GU), Washington D.C. Zika Virus causes congenital defects, including microcephaly and is associated with Guillain-Barre syndrome, eningoencephalitis and myelitis in infected adult. […] Using a target-based approach, we hope to establish a screening paradigm to uncover novel, cell-active NS2B-NS3 protease (Zika Virus) specific inhibitors from NCATS' collection of small molecules using qHTS. […] Four assay panel was created to identify potential Zika Virus inhibitors. Namely, (1) GU unlinked NS2B-NS3 AMC tagged protease qHTS, (2) GU unlinked NS2B-NS3 Rhodamine tagged protease qHTS, (3) NINDS linked NS2B-NS3 AMC tagged protease qHTS, (4) NINDS linked NS2B-NS3 Rhodamine tagged protease qHTS. Inhibitors of the Zika virus primary screens are confirmed using qRT-PCR secondary assays, mCherry orthogonal assay, and Vero cells viability counterscreen. Cytotoxic compounds identified in the Vero cell viability counterscreen were excluded from the list of potential Zika virus inhibitors. Early Translation Branch (ETB) National Center for Advancing Translational Sciences (NCATS), Rockville, MD National Institute of Health (NIH), Bethesda, Maryland
Vero Cell Viability Assay: Vero cell cytotoxicity was determined using a luminescent readout with CellTiter Glo reagent (Promega, Madison, WI), which is based on measuring the ATP content within cells. Briefly, 4 uL of Vero cells at 2.5 x 10^5 cells/mL in DMEM containing 4% FBS were dispensed into 1536-well solid bottom tissue treated white plate using a Multidrop Combi dispenser (Thermo Scientific). Plates were incubated at 37 degrees C, 95% humidity, and 5% CO2 overnight to allow for cell attachment. Compounds were dissolved in DMSO at different concentrations and transferred via pintool (Wako Automation), for a final concentration of 57 uM - 0.029 uM. Plates were again incubated for 24 hours, followed by a 2 uL addition of CellTiter Glo. Finally, plates were incubated for 30 minutes at 37 degrees C and 5% CO2 before being read on a ViewLux (Perkin Elmer) for luminescence.

Question: For `CN(Cc1ccc(C(=O)O)cc1)c1ccc(OCc2c(-c3c(Cl)cccc3Cl)noc2C2CC2)nc1C(F)(F)F`, which “activity change, negative = cytotoxicity” value is on record?
Answer: 13.2%

Question: With `CC(C)c1cccc2c(-c3ccccc3)cc(-c3ccc(-c4ccc(C(=O)O)cc4)[nH]3)nc12` as the molecule, how does the Potency read?
Answer: 25.1 µM (active)

Question: Which “activity change, negative = cytotoxicity” value does the source give for `CC(C)(C)Sc1c(CC(C)(C)C(=O)O)n(Cc2ccc(Cl)cc2)c2ccc(OCc3ccc4ccccc4n3)cc12` here?
Answer: -21.7%

Question: With `COc1ccccc1-c1cccc(-c2c(O)c3cc(C#N)c(Cl)cc3[nH]c2=O)c1` as the molecule, how does the “activity change, negative = cytotoxicity” value read?
Answer: 2.73%

Question: Which “activity change, negative = cytotoxicity” value does the source give for `Cc1ccn(-c2cc(Cl)ccc2[C@@H](Oc2cc(-c3ccc(C[C@H](N)C(=O)O)cc3)nc(N)n2)C(F)(F)F)n1` here?
Answer: -1.61%

Question: With `COc1cc2c(c(O)c1OC/C=C(\C)CC/C=C(/C)CCC=C(C)C)CN(C(CCC(=O)O)C(=O)O)C2=O` (stereo not drawn) as the molecule, how does the “activity change, negative = cytotoxicity” value read?
Answer: 4.57% [at 14.9 µM]

Question: With `CC1(C)CCC(C)(C)c2cc3c(cc21)Sc1ccccc1N=C3c1ccc(C(=O)O)cc1` as the molecule, how does the “activity change, negative = cytotoxicity” value read?
Answer: -1.86%

Question: For `CCCCCCCOc1cc2c(cc1/C(C)=C/c1ccc(C(=O)O)cc1)C(C)(C)CCS2(=O)=O`, which “activity change, negative = cytotoxicity” value is on record?
Answer: -9.56% [at 31.5 µM]

Question: With `N#CC1(c2cccc(C(=O)Nc3cc(Oc4ccc5nc(NC(=O)C6CC6)sc5n4)ccc3F)c2Cl)CC1` as the molecule, how does the “activity change, negative = cytotoxicity” value read?
Answer: 2.11%

Question: Which “activity change, negative = cytotoxicity” value does the source give for `CCOC(=O)c1ccc(N2C(=O)c3n[nH]c(-c4cccs4)c3C2c2ccc(C(C)(C)C)cc2)cc1` (stereo not drawn) here?
Answer: -6.72% [at 31.5 µM]

Question: Which “activity change, negative = cytotoxicity” value does the source give for `Cc1ccc2c(=O)c3ccccc3n(CCCN)c2c1C` here?
Answer: -11.4%

Question: For `CN(CC(=O)N(Cc1ccc(C2CCCCC2)cc1)c1ccc(C(=O)O)cc1)S(=O)(=O)c1c(F)c(F)c(F)c(F)c1F`, which Potency is on record?
Answer: 7.94 µM (active)

Question: With `N#CC1C(=O)Nc2scc(-c3ccc(-c4ccccc4O)cc3)c2C1=O` (stereo not drawn) as the molecule, how does the “activity change, negative = cytotoxicity” value read?
Answer: 11.9% [at 31.5 µM]

Question: For `CN(C)[C@@H]1C(=O)C(C(N)=O)=C(O)[C@@]2(O)C(=O)C3=C(O)c4c(O)ccc(Cl)c4[C@@H](O)[C@H]3C[C@@H]12`, which “activity change, negative = cytotoxicity” value is on record?
Answer: -3.47%

Question: For `CC(C)=CCc1c2c(c3occ(-c4ccc(O)c(O)c4)c(=O)c3c1O)C=CC(C)(C)O2`, which Potency is on record?
Answer: 8.91 µM (active)

Question: With `N#CC(c1ccc(Cl)cc1)c1c(Cl)cc(-n2ncc(=O)[nH]c2=O)cc1Cl` (stereo not drawn) as the molecule, how does the “activity change, negative = cytotoxicity” value read?
Answer: -5.71%

Question: With `CCOC(=O)c1ccc(N2C(=O)c3n[nH]c(-c4cccs4)c3C2c2ccc(Cl)cc2Cl)cc1` (stereo not drawn) as the molecule, how does the Potency read?
Answer: 25.1 µM (active)

Question: Which Potency does the source give for `Oc1c(Cl)cc(Cl)c(Cl)c1Cc1c(O)c(Cl)cc(Cl)c1Cl` here?
Answer: 35.5 µM (active)

Question: For `O=C(O)c1ccc(O)c2ncc(N3CCCN(CCc4cccc5ccccc45)CC3)cc12`, which “activity change, negative = cytotoxicity” value is on record?
Answer: -1.24%

Question: Which “activity change, negative = cytotoxicity” value does the source give for `Cc1ccc2[nH]c(=O)c(C3=NN(C(=O)CCC(=O)O)C(c4ccc(Br)cc4)C3)c(-c3ccccc3)c2c1` (stereo not drawn) here?
Answer: 5.86% [at 31.5 µM]

Question: With `CCOc1c2c(c(OCC)c3ccccc13)C(=O)N(c1ccc(CC(=O)NS(=O)(=O)c3ccccc3)cc1)C2` as the molecule, how does the “activity change, negative = cytotoxicity” value read?
Answer: 1.74%

Question: For `O=C(O)c1ccc(-n2nc(-c3ccccc3O)nc2-c2ccccc2O)cc1`, which “activity change, negative = cytotoxicity” value is on record?
Answer: 12.3% [at 31.5 µM]

Question: Which “activity change, negative = cytotoxicity” value does the source give for `COc1cc(C(=O)NS(=O)(=O)c2ccccc2C)ccc1Cc1cn(C)c2ccc(NC(=O)OC3CCCC3)cc12` here?
Answer: -4.59%

Question: Which “activity change, negative = cytotoxicity” value does the source give for `COc1cc(/C=C(\C#N)C(=O)Nc2nnc(C(F)(F)F)s2)ccc1OCc1ccc(C(F)(F)F)cc1C(F)(F)F` here?
Answer: 3.82%

Question: With `Oc1cccc(-c2c3nc(c(-c4cccc(O)c4)c4ccc([nH]4)c(-c4cccc(O)c4)c4nc(c(-c5cccc(O)c5)c5ccc2[nH]5)CC4)C=C3)c1` as the molecule, how does the “activity change, negative = cytotoxicity” value read?
Answer: 13.5% [at 31.5 µM]

Question: For `COc1cc(/C=C/c2ccccc2)c(C(=O)O)c(O)c1CC=C(C)C`, which “activity change, negative = cytotoxicity” value is on record?
Answer: -3.97% [at 31.5 µM]

Question: With `CC1(C)CCC(CN2CCN(c3ccc(C(=O)NS(=O)(=O)c4ccc(NCC5CCOCC5)c([N+](=O)[O-])c4)c(Oc4cnc5[nH]ccc5c4)c3)CC2)=C(c2ccc(Cl)cc2)C1` as the molecule, how does the Potency read?
Answer: 3.16 µM (active)

Question: With `O=C(O)C1(Cc2cccc(Nc3nccs3)n2)CCC(Oc2cccc(Cl)c2F)CC1` (stereo not drawn) as the molecule, how does the “activity change, negative = cytotoxicity” value read?
Answer: -0.248%

Question: Which “activity change, negative = cytotoxicity” value does the source give for `C/C(=C\c1ccc(C(=O)O)cc1)c1ccc2c(c1)C(C)(C)CCC2(C)C` here?
Answer: -10.7%

Question: With `CC(=O)Nc1ccc([C@H](C)C(=O)Nc2ncc(C(C)C)s2)cc1` as the molecule, how does the Potency read?
Answer: 2.82 µM (active)

Question: For `N#CC(c1ccnc(OCc2ccc(CN3CCOCC3)cc2)n1)c1nc2ccccc2s1` (stereo not drawn), which “activity change, negative = cytotoxicity” value is on record?
Answer: 0.993%

Question: For `COc1cc(Nc2nc3ccccc3nc2NS(=O)(=O)c2cccc(NC(=O)c3ccc(C)c(OC)c3)c2)cc(OC)c1`, which “activity change, negative = cytotoxicity” value is on record?
Answer: -7.94%

Question: Which “activity change, negative = cytotoxicity” value does the source give for `O=C(O)CC1CCC(c2ccc(-c3ccc(Nc4ccc(C(F)(F)F)nc4)cn3)cc2)CC1` (stereo not drawn) here?
Answer: 1.67% [at 31.5 µM]
